An excerpt weighted towards active compounds, which were near 1.6% of everything screened.
PKA-R1A activ = activators of PKA-R1A holoenzyme, primary screen, biochemical, fluorescence polarization, Cy5-IP20, bovine R1A, mouse PKAc; hit rate 0.083% among 340,000; PKA-R1A dissociation; scaled: DMSO 0%, 113 µM cGMP 100%; activation, % at 11.4 µM; cAMP-dependent protein kinase type I-alpha regulatory subunit (Bos taurus) + …;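 active means percent activation above the mean of all tested compounds plus 3 SD, cut at about 19% in these data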;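 further: higher means more PKAc released from R1A so a rise in polarization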
PKA-R2B activ = activators of PKA-R2B holoenzyme, primary screen, biochemical, fluorescence polarization, Cy5-IP20, human. cAMP-dependent protein kinase catalytic subunit beta (Homo sapiens) + cAMP-dependent …. PKA-R2B holoenzyme dissociation; R2B truncated from residue 108, S112A mutant; 0% DMSO only, 100% 113 µM cGMP. AID 504700, 2011. activation, % at 11.4 µM. hit rate 0.079% among 340,000;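 active means activation above a cutoff set at the mean over all compounds plus 3 SD, cut at about 18% in these data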;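 further: higher means more holoenzyme dissociation and a rise in polarization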
ATG4B inh = ATG4B protease inhibitors, primary screen, biochemical, fluorescence, uHTS; hit rate 0.51% among 340,000; ATG4B cleavage of LC3-PLA2, NBD-HPC fluorescence, 1 h; AID 504462, 2011; inhibition, % at 8.33 µM; in the data active means inhibition above about 40%
Target sequence (Q9Y4P1 whole entry, looked up): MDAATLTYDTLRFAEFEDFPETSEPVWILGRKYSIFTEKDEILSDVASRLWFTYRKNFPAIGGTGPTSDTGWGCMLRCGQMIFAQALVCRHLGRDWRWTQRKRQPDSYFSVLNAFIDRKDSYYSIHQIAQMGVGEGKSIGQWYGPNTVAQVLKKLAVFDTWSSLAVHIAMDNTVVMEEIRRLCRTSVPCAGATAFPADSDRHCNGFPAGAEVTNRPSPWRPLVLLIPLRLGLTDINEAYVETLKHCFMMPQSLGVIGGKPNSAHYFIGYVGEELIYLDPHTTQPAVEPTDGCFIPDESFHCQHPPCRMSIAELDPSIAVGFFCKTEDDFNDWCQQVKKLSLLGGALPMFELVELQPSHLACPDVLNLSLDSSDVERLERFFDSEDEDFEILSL
NRP1-CendR mod = modulators of CendR peptide binding to NRP-1, primary screen, biochemical, fluorescence polarization, uHTS. Neuropilin-1 (Homo sapiens), O14786. FAM-RPARPAR peptide binding to NRP-1. inhibition, % at 25 µM. hit rate 0.85% among 360,000. AID 602438, 2012;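 active means inhibition or corrected inhibition above about 18%, plus a signal ratio from 0.5 to 1.5, limit read from the data, passing the limit was not always enough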
VLA-4 inh = inhibition in human VLA-4 binding assay, primary screen, VLA-4 allosteric modulator project, MLPCN library, flow cytometry, VLA-4 expressing cells; Integrin alpha-4 (Homo sapiens), P13612; ligand binding flow cytometry; inhibition, % (about 7 µM as worked out from the volumes in the protocol); hit rate 0.2% among 330,000; AID 2557, 2010
ATG4B confirm = ATG4B protease inhibitors, retest, confirmation, biochemical, fluorescence, single concentration | shares compounds with ATG4B inh | ATG4B protease fluorescent substrate cleavage assay | inhibition, % at 8.33 µM | hit rate 92% among 320 | AID 504757, 2011; in the data active means inhibition above about 39%
PLA2 counter = PLA2 enzyme inhibition, counter-screen for ATG4B inhibitor project, biochemical, single concentration, uHTS hits. inhibition, % at 8.33 µM. shares compounds with ATG4B inh. AID 588402, 2011. hit rate 66% among 1,600. purified PLA2, NBD-C6-HPC fluorescence, 45 min
Target sequence (P04054 whole entry, looked up): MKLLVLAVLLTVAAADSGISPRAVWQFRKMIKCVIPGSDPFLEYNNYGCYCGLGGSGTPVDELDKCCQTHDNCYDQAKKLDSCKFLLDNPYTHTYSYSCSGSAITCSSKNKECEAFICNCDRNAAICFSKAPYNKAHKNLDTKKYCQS
The depositor's hits bear a star; i = inactive; nt = not tested or not shown. Unless noted, no stated cut-off is given here; in the data, active means inhibition above about 50%; inactive means the rest.

SMILES	PKA-R1A activ	PKA-R2B activ	ATG4B inh	NRP1-CendR mod	VLA-4 inh	PLA2 counter	others
COC(=O)[C@]1(Sc2ccc(OC)cc2)CC(=O)N[C@@H]1c1ccccc1	nt	nt	nt	-2	nt	nt
CN(C(=O)c1ccc(N2CCCCC2)c([N+](=O)[O-])c1)C1(C)CCS(=O)(=O)C1 (stereo not drawn)	8	9	-3	11	-33	nt
N=c1c2c(n(Cc3ccc(Cl)cc3)c3c1CCC3)CCC2	1	9	6	8	0	nt
Cc1nc2c(OCc3ccc(C#N)cc3)cccn2c1N(C)C(=O)CCC1CCCC1	nt	nt	nt	-2	nt	nt
O=C(Nc1nc(-c2cccc([N+](=O)[O-])c2)cs1)c1cccc([N+](=O)[O-])c1C(=O)O	-4	0	79*	-6	3	82*
O=C(O)C1Nc2c(Cl)cc(Cl)cc2C2C=CCC12 (stereo not drawn)	0	-5	65*	-76	-12	46	ATG4B confirm=21
Cc1cc(C)nc(SCC(=O)c2ccc(F)cc2F)n1	5	-9	-6	5	14	nt
O=C(Nc1cccc(C(=O)O)c1)Nc1cccc2ccccc12	0	-9	-8	0	3	nt
O=C(NC(=S)Nc1sc2c(c1C(=O)O)CCCC2)c1ccccc1	0	6	52*	-25	42	62*
Cc1ccc(N(CC(=O)Nc2ccc(F)c(Cl)c2)S(=O)(=O)c2c(C)noc2C)cc1	-2	4	41*	8	-3	61*
COc1cccc(-c2ccc3ncnc(NCc4cccc(C)c4)c3c2)c1	-6	-8	40*	12	-6	50
COc1ccc([N+](=O)[O-])cc1CN1CCN(c2ncc(Cc3ccccc3)cn2)CC1	nt	nt	nt	-19	nt	nt
CCc1ccc(N2C(=O)CN(Cc3sccc3C)C2=S)cc1	-3	0	92*	-10	14	98*
CC(C)c1ccc(NC2CCCN(C(=O)CC3CCCC3)C2)cc1 (stereo not drawn)	-2	-1	87*	-3	6	89*
CSCc1c(C(=O)N2CCCc3ccccc32)oc2ccccc12	1	-4	61*	-9	5	78*
Cc1nn(C)cc1S(=O)(=O)N1CCN(c2ccccc2)CC1	-3	-1	-3	-12	5	nt
COC(=O)[C@]1(Cc2ccccc2)N[C@H](CN(C)C(=O)NC(C)C)[C@@H]2C(=O)N(Cc3ccccc3)C(=O)[C@@H]21	2	-1	-2	-4	-7	nt
COCCNC(=S)Nc1ccccc1Cc1ccccc1	-2	0	-3	-7	16	nt
Fc1cccc(Cl)c1CSc1nnc(COc2cccc3cccnc23)o1	0	-10	64*	-11	-26	67*
O=c1c(Cl)c(O)ccn1C1OC(CO)C(O)C1O (stereo not drawn)	-6	-6	0	2	nt	nt
CC1(C(=O)NS(=O)(=O)Cc2ccccc2)CCN1C(=O)Cc1cc(F)ccc1F (stereo not drawn)	nt	nt	nt	1	nt	nt
N#CCCCC1(CCCC#N)OCCO1	-10	-8	3	0	nt	nt
CCCCCCCCOC(=O)c1c(CSC(=N)N)n(C)c2cc(Br)c(OC(C)=O)cc12	nt	nt	40*	-2	-2	5	ATG4B confirm=65*
CCO[C@@H]1OC(C(=O)NCc2ccccc2)=C[C@H](c2ccccc2)[C@H]1CCCO	-1	-4	-1	8	-1	nt
OCCCNC(=S)Nc1ccc(Br)cc1Cl	0	-2	13	-10	-4	nt
SMILES	PKA-R1A activ	PKA-R2B activ	ATG4B inh	NRP1-CendR mod	VLA-4 inh	PLA2 counter	others
COc1cc(C2OC(=O)c3ccccc3S2)cc(OC)c1OC (stereo not drawn)	6	-6	1	-26	0	nt
Cc1ccc(CS(=O)Cc2ccc(C(=O)NCc3ccccc3Br)o2)cc1 (stereo not drawn)	-16	3	63*	10	18	69*
COc1ccc(C=NNc2ccc(S(=O)(=O)Nc3ccccc3C(=O)O)cc2[N+](=O)[O-])c(OC)c1	0	-8	48*	20	10	49
CN1/C(=C\C(=S)NC(=O)c2ccccc2Cl)C(C)(C)c2ccccc21	-3	-11	49*	-134	i	40
O=C(O)C1Nc2ccc(Br)cc2C2C=CCC12 (stereo not drawn)	3	9	64*	-4	-2	21	ATG4B confirm=32
CN1CCS/C1=C/C=C1/SC(=S)N(Cc2ccccc2)C1=O	-3	0	82*	132	-204	80*
CCc1c(C)nc(SCC(=O)N2CCN(c3ccccc3OC)CC2)[nH]c1=O	-21	10	0	-1	16	nt
OC[C@H]1O[C@@H](c2nc(-c3ccc4[nH]ccc4c3)no2)[C@H](O)[C@@H](O)[C@H]1O	nt	nt	nt	5	nt	nt
COC(=O)c1cccc(CN2C(=O)C(C)Oc3ccc(C)cc32)c1 (stereo not drawn)	nt	nt	nt	1	nt	nt
CC(C)n1cnc2c(Nc3ccc(F)c(Cl)c3)nc(NCCO)nc21	16	-5	-6	-7	1	nt
COc1ccc(-c2nc3c(Cl)cc(C(F)(F)F)cn3c2Cc2ccsc2)cc1OC	nt	nt	nt	-12	nt	nt
OC(CN1c2ccccc2Sc2ccccc21)Cn1nnc2ccccc21 (stereo not drawn)	-7	5	44*	-4	12	65*
COc1cccc(NS(=O)(=O)c2ccc3c(c2)C2C=CCC2C(c2ccc(C(=O)O)cc2)N3)c1 (stereo not drawn)	3	5	67*	-79	16	42	ATG4B confirm=62*
Cc1ccccc1S(=O)(=O)N1[C@@H](c2ccc(Br)cc2)C(C(=O)O)=CC[C@H]1c1ccc(Cl)cc1	2	2	43*	-70	-23	47	ATG4B confirm=46*
O=C(OCCO)c1c(-c2ccccc2)oc2c1C(OCCO)CCC2 (stereo not drawn)	nt	nt	nt	2	nt	nt
CC(C)n1nnnc1C1c2ccccc2C(=O)N1CCOc1ccccc1 (stereo not drawn)	nt	nt	nt	-23	nt	nt
C[C@H]1CN([C@@H](C)CO)C(=O)c2cc(NC(=O)NC3CCCCC3)ccc2O[C@H]1CN(C)C(=O)Nc1ccc(C(F)(F)F)cc1	1	2	62*	7	2	74*
COc1cccc(CC(CC(=O)O)C(=O)Nc2cc(C)ccc2C)c1 (stereo not drawn)	0	-7	5	7	2	nt
CCOc1ccc(C(=O)NC(C(=O)NCc2ccccc2OC)C(C)C)cc1 (stereo not drawn)	4	-7	4	3	5	nt
Cc1c(Cl)c([N+](=O)[O-])nn1CCCC(=O)Nc1cccc(Cl)c1	-14	-20	75*	-6	4	78*

High-throughput results (PubChem)
